# Source: PubChem BioAssay AID652189 (Johns Hopkins Ion Channel Center, 2013)
# Screen size: about 2,300 compounds; about 900 (39%) were called active.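 How the source made its calls: active means mean duplicate percent inhibition, scaled so buffer wells are 0 and the reference blocker 100, over three buffer SD above buffer mean; inactive means the rest.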 The list is a sample of the results.
# Target: Anoctamin-1 (Mus musculus) (UniProt Q8BHY3)
# Assay: TMEM16A chloride channel inhibitors, confirmation, cell-based, re-confirmation (AID 652189)
# Conditions: HEK293 TMEM16A/YFP-H148Q, iodide quench fluorescence, at 10 µM, ionomycin added to raise cell calcium; hits give high values
# Sequence of Anoctamin-1 (Mus musculus) (Q8BHY3 whole entry, looked up): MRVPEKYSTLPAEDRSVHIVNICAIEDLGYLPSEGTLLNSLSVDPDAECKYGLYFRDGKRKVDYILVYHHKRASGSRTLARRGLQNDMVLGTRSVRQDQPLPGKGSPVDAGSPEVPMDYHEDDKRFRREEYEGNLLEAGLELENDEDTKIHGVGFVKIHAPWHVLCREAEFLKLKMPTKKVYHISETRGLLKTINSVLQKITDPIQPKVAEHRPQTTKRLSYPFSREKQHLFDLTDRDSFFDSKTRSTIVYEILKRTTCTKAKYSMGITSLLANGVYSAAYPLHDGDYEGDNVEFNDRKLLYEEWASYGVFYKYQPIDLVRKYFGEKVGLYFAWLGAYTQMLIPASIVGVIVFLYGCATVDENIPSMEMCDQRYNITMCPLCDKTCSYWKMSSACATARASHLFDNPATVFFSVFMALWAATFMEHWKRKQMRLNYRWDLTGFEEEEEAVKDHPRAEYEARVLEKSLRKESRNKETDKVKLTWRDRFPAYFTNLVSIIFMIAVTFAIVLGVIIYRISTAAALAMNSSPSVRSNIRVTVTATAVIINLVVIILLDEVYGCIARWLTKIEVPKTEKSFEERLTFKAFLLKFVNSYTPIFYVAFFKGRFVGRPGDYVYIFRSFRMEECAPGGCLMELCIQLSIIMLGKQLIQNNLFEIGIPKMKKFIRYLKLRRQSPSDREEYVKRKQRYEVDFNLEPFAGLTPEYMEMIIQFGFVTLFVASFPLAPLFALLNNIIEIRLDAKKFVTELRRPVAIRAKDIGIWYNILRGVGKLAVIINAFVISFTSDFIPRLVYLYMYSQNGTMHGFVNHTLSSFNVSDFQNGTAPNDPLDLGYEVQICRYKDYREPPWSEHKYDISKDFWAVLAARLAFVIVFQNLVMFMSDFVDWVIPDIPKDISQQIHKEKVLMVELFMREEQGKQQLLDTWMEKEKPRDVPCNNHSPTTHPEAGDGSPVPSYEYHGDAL
row,SMILES,inhibition
1,CCN(CC)C(=O)c1ccc(NC(=O)c2cc(-n3cnnc3)ccc2Cl)cc1,inactive
2,CCOc1cccc(=NC2CCCCC2)c2c(C)[nH]c(C)c12,inactive
3,CCCCCn1c(=O)c(C(=O)NCc2ccccn2)c(O)c2ccccc21,23% (active)
